# Laboratory results reported in PubChem BioAssay AID540256 (National Center for Advancing Translational Sciences (NCATS), 2011).
# Out of some 300,000 compounds screened, about 3,700 (1.2%) were called active. Entries that show only a call come without a potency. Roughly 20% stayed inconclusive and do not appear here. This is one part of a sample in which actives are shown more often than they occur. Calls come from the whole dose curve; tested in HEK293 cells.
# Experiment: qHTS for Inhibitors of binding or entry into cells for Lassa Virus; note: nearly all actives have a fitted effect of over 50% in size
# Settings: Lassa virus pseudotype entry inhibition, cell reporter; series mostly up to 37.9 µM
# Potency is the fitted concentration of half-maximal effect.
row,Structure (SMILES),Potency
1,O=C(c1ccccc1Oc1ccccc1)N1CCN(c2ccc(F)cc2)CC1,inactive
2,CC(=O)CSc1nc(CCc2ccccc2)c(C#N)c(=O)[nH]1,inactive
3,COc1ccc2c(CNCCc3ccccc3C)c(C(=O)O)n(Cc3ccccc3C)c2c1,inactive
4,O=C(Nc1ccc2nccnc2c1)c1ccco1,inactive
5,C=C(C)COc1ccc(-c2n[nH]c(C)c2-c2ccccc2)c(O)c1,1.78 µM (active)
6,COc1cccc(C=CC(=O)C=CC=Cc2ccccc2)c1,inactive
7,COC(=O)Cc1c(-c2[nH]c3ccccc3c2CC(=O)OC)[nH]c2ccccc12,inactive
8,O=C(Nc1ccc2nc(SCCOc3ccccc3)sc2c1)c1ccco1,inactive
9,O=c1[nH]c(N2CCN(Cc3ccc4c(c3)OCO4)CC2)nc2c1CCCC2,inactive
10,CCOc1ccc(C(=O)NCC(=O)N2CCCCCCC2)cc1OCC,inactive
11,CCOc1ccc(C(=O)Nc2ccc3nc4c(c(Nc5ccccc5OC)c3c2)CCCC4)cc1,11.2 µM (active)
12,O=C(Cc1ccc(S(=O)(=O)N2CCOCC2)s1)Nc1ccc(Br)c(C(F)(F)F)c1,inactive
13,CC(=O)Nc1cccc(/C(C)=N/NC(=O)c2ccccc2Cl)c1,inactive
14,O=C1c2ccccc2C(=O)c2c1cccc2N1CCN(C/C=C/c2ccccc2)CC1,inactive
15,O=C(CC(O)(C(F)(F)F)C(F)(F)F)Nc1ccc(Cl)c(Cl)c1,4.61 µM (active)
16,COc1ccc(C(=O)ON=C2c3ccccc3-c3ccccc32)cc1OC,inactive
17,O=[N+]([O-])c1ccc(N=NNc2ccc([N+](=O)[O-])cc2)cc1,inactive
18,CC(C)Sc1nc(N)nc2c1ncn2C1OC(CO)C(O)C1O (stereo unspecified),inactive
19,CCCC(O)(c1ccccc1)C(c1ccccc1)c1ccccn1 (stereo unspecified),inactive
20,O=[N+]([O-])c1ccc(C=NN=Cc2ccc([N+](=O)[O-])cc2)cc1,inactive
21,N#Cc1c(N)n(CCOC(=O)c2ccc(Cl)cc2)c2nc3ccccc3nc12,inactive
22,COc1ccc(-c2cn3nc(N4CCC(C(=O)Nc5cccc(C)c5C)CC4)sc3n2)cc1,inactive
23,O=S(=O)(O)c1cc2onnc2c2ccccc12,inactive
24,Cc1ccccc1CCNC(=O)C1CCC(=O)N(Cc2ccc(Cl)cc2)C1 (stereo unspecified),inactive
25,CCCCCOC(=O)NCCOC(=O)Nc1ccc(C(=O)OCC)cc1,1.03 µM (active)
26,O=C(CN1CCN(C/C=C/c2ccccc2)CC1)Nc1ccc(F)cc1F,inactive

row,Structure (SMILES),Potency
1,O=C(CSc1cccc2cccnc12)N/N=C/c1cccnc1,inactive
2,CN(c1ccccc1)S(=O)(=O)c1cccc(C(=O)NNC(=O)c2ccncc2)c1,inactive
3,C=C(C)COc1ccc(-c2n[nH]c(C)c2-c2ccccc2OC)c(O)c1,7.08 µM (active)
4,Cc1cccc(C(=O)Nc2ccc(C(=O)N/N=C/c3cccc(C)n3)cc2)c1,inactive
5,COc1cccc2c1C(=O)c1c(O)c3c(c(O)c1C2=O)CC(O)(C(C)=NNC(=O)c1ccc(Cl)c(Cl)c1)CC3OC1CC(N)C(O)C(C)O1 (stereo unspecified),0.398 µM (active)
6,Cc1ccc(C(=O)NCC(=O)OCC(=O)NC2CCCCCCC2)cc1,inactive
7,CCOc1ccc(NC(=O)c2cn(C3CCCCC3)c(=O)c3c2c2ccccc2n3C)cc1,inactive
8,CC1C(=O)N(Cc2cn(Cc3ccco3)nn2)CCS(=O)(=O)N1Cc1ccc(-c2cccc(CO)c2)cc1 (stereo unspecified),inactive
9,COc1cc2cc(C(=O)N/N=C/c3cccc(OC)c3OC)[nH]c2cc1OC,inactive
10,COC(=O)c1ccc(C(=O)OC)c(NC(=S)N2CCN(c3ccc(F)cc3)CC2)c1,inactive
11,COc1ccc(CNC(=O)/C(C#N)=C/c2cccc(OC)c2OC)cc1,3.55 µM (active)
12,O=C(c1cccs1)n1nc(NCc2ccccc2)nc1NCc1ccccc1,10 µM (active)
13,NS(=O)(=O)c1ccc(NC(=O)COC(=O)C2(c3ccc(F)cc3)CCCC2)cc1,inactive
14,CC(=O)Oc1cccc(N2C(=O)C3CC=C(Cl)CC3C2=O)c1 (stereo unspecified),inactive
15,CC(C)CC(=O)NC(=S)NCc1ccccc1,inactive
16,COC(=O)CC(CC(=O)OC)n1cccc1,inactive
17,O=C(CC(=O)c1cccnc1)c1ccccc1,inactive
18,COc1ccc(/C=C2/SC(=O)N(CCCCCC(=O)Nc3ccccc3C(=O)O)C2=S)cc1,11.2 µM (active)
19,CCOC(=O)N1CCN(C(=O)C2CCCN(c3ncnc4c3sc3cccc(F)c34)C2)CC1 (stereo unspecified),inactive
20,CN(CC(=O)Nc1ccccc1C(F)(F)F)C(=O)Cc1ccccc1F,inactive
21,COc1ccc(NS(=O)(=O)c2ccc(C)c(C(=O)NCC(c3cccs3)N3CCOCC3)c2)cc1 (stereo unspecified),inactive
22,COC(=O)c1cc(C(=O)NC(C)C2CC3CCC2C3)cc([N+](=O)[O-])c1 (stereo unspecified),inactive
23,CC/C(=C(/c1ccccc1)c1ccc(OCC[N+](C)(C)C)cc1)c1ccccc1,inactive
24,CCOC(=O)N1CCN(C(=O)COc2ccc3oc4c(c3c2)CCCC4)CC1,10 µM (active)
25,CC(C)(C)c1nnc2sc(SCC(O)=C(C#N)c3nc4ccccc4[nH]3)nn2c1=O,inactive
26,c1ccc2c(c1)C(=NC1CCCCC1)NC2=NC1CCCCC1,13 µM (active)

row,Structure (SMILES),Potency
1,Cc1ccc(NC(=O)CSc2nn3c(=O)c(C)nnc3s2)cc1Cl,inactive
2,COc1cc(C(=O)CCc2ccc3c(c2)OCO3)cc(OC)c1OC,inactive
3,CCOc1ccc2[nH]c(=O)c(CN(CCCO)S(=O)(=O)c3ccc(F)cc3)cc2c1,inactive
4,O=C(Nc1c(Br)cc2c(c1Br)Cc1ccccc1-2)C(F)(F)F,inactive
5,Cc1c(CCO)c(=O)n(-c2ccccc2)n1S(=O)(=O)c1ccc(F)cc1,inactive
6,O=C(O)CN1CCN(C(c2ccccc2)c2ccccc2)CC1,inactive
7,Cc1cc(NC(=O)CCC(=O)N(CC(=O)NCC2CCCO2)c2ccccc2)no1 (stereo unspecified),inactive
8,CC(C)(C)NCC(O)COc1cccc2[nH]c(=O)[nH]c12 (stereo unspecified),inactive
9,CCN(CC(=O)Nc1ccccc1OC)C(=O)CC1CC2CCC1C2 (stereo unspecified),inactive
10,O=C1CCc2cc(S(=O)(=O)Nc3ccc(C(F)(F)F)cc3)cc3c2N1CC3,inactive
11,CCOc1ccc(C(=O)CCC(=O)Nc2ccncc2)cc1,inactive
12,CC(=O)OC1CCC2(C)C(=CCC3C4CC(=O)N(O)C(=O)C4(C)CCC32)C1 (stereo unspecified),inactive
13,Cc1cc(C)c2nc(N3CCCC3)c(C#N)cc2c1,inactive
14,O=C(c1ccc(Cl)c(S(=O)(=O)N2CCCCC2)c1)N1CCCCCC1,inactive
15,COc1cc(/C=C/c2ccc(/C=C/c3cc(OC)c(OC)c(OC)c3)cc2)cc(OC)c1OC,11.2 µM (active)
16,O=C(Nc1cccc(S(=O)(=O)N2CCCCC2)c1)c1ccc2c(c1)OCO2,inactive
17,O=C(N/C(=C/c1ccc(Cl)cc1)C(=O)N1CCCCC1)c1ccco1,inactive
18,COc1ccc(C)cc1Nc1nc(C)nc2c1oc1ccccc12,inactive
19,O=C(COC(=O)C1CCCO1)Nc1nc(-c2ccc(F)cc2)cs1 (stereo unspecified),inactive
20,O=C(Cc1ccccc1)Nc1cccc(NC(=O)c2ccccc2)c1,inactive
21,CSc1ncc(Sc2ccccc2)c(C(=O)O)n1,inactive
22,O=C(CSC(=S)N1CCOCC1)c1cc(Br)cc(Br)c1O,inactive
23,Cc1nn(-c2ccc(N3CCCCC3)nn2)c(C)c1CCC(=O)NCc1ccc(F)cc1,inactive
24,c1ccc(C(c2ccccc2)N2CCN(Cc3nnnn3C3CCCCC3)CC2)cc1,11.6 µM (active)
25,COc1ccc(N=C2C=CC(=O)O2)cc1,inactive
26,COc1ccc(C(=O)N2CCN(c3ccc(C(C)=O)cc3F)CC2)cc1S(=O)(=O)NC1CC1,inactive

row,Structure (SMILES),Potency
1,CCOC(=O)c1c(NC(=O)C2(C)Cc3ccccc3C(=O)O2)sc2c1CCCC2 (stereo unspecified),inactive
2,COc1ccccc1N(CCOc1ccccc1)S(=O)(=O)c1ccccc1,inactive
3,O=C(/C(=C/c1cccc(Cl)c1)c1nc2ccccc2[nH]1)c1ccccc1,10 µM (active)
4,CC(Nc1nc(N2CCOCC2)nc2ccccc12)c1ccccc1 (stereo unspecified),inactive
5,CCCC1CCC(=NNC(=S)NCCc2ccccc2)CC1 (stereo unspecified),10 µM (active)
6,C/C(CC(=O)Nc1cccc(F)c1)=N\NC(=O)C(=O)NC1CCCCC1,inactive
7,COc1ccccc1C(=O)NC(CCSC)C(=O)N1CCN(C/C=C/c2ccccc2)CC1 (stereo unspecified),inactive
8,O=C(Nc1cccc(S(=O)(=O)N2CCOCC2)c1)C12CC3CC(CC(C3)C1)C2,inactive
9,CN(C)CCCNC(=S)NCc1ccc(Cl)cc1,inactive
10,O=C(NC(=O)c1ccccc1)NC(=O)c1ccccc1,inactive
11,CN(CC(=O)Nc1cccc(F)c1)C(=O)C1CC(=O)N(CCc2ccccc2)C1 (stereo unspecified),inactive
12,O=C(COc1ccc(S(=O)(=O)N2CCOCC2)cc1Cl)N1CCOCC1,inactive
13,CCCCOc1ccc(N(CC(=O)NCC2CCCO2)C(=O)CCC(=O)Nc2cc(C)ccn2)cc1 (stereo unspecified),23.1 µM (active)
14,c1ccc2c(c1)[I+]c1ccccc1-2,0.259 µM (active)
15,O=C(c1c(Cl)nc2sccn12)N1CCCc2ccccc21,inactive
16,O=c1c2c(nc3cc(-c4cccc(Cl)c4)[nH]n13)CCCC2,4.47 µM (active)
17,Cc1ccc(CNC(=O)COc2ccc(S(=O)(=O)NC(C)C)cc2)cc1,inactive
18,N#CC1(Nc2ccc(-c3ccc(Cl)cc3)cc2)CCCC1,inactive
19,CC(OC(=O)c1ccc(Cl)cc1O)C(=O)NCCC1=CCCCC1 (stereo unspecified),inactive
20,Cc1ccc(OC(=O)c2cc3ccccc3o2)cc1,inactive
21,CN(C)S(=O)(=O)c1cccc(NC(=O)COC(=O)C2(c3ccccc3F)CCCC2)c1,4.11 µM (active)
22,CN(C)S(=O)(=O)c1cccc(NC(=S)N/N=C/C(=O)c2ccccc2)c1,inactive
23,O=[N+]([O-])c1ccc(C=Nc2ccc(Cl)cc2Cl)s1,16.4 µM (active)
